The source of these data is PubChem BioAssay (EPA / NIEHS).

Each structure is given as a SMILES string. Where “and” joins values, the source holds several entries; their conditions need not be identical. Equal entries are not always repeated. Some structures have more than one record in an assay (separate samples or runs), and their calls can disagree. Calls of active or inactive are those of the source. Rule for the calls: active = hit-call score of the fitted dose curve at least 0.9, where 1 is the maximum; inactive = score below 0.9.

Read-out in experiment [1]: Collagen I, COL1A1 (gene 1277)
Briefly: BSK_hDFCGF_CollagenI: BioMAP Diversity Plus: hDFCGF Assay for Collagen I Biomarker Activity (AID 2284250). Conditions: primary human foreskin fibroblasts. In outline:
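Readout: Collagen I by ELISA after 24 h compound treatment of primary human foreskin fibroblasts. Endpoint analysed for increases relative to DMSO; total protein by SRB in parallel wells flagged cytotoxicity.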

Read-out in experiment [2]: Interferon-inducible T-cell alpha chemoattractant (ITAC), CXCL11 (gene 6373)
Briefly: BSK_hDFCGF_ITAC: BioMAP Diversity Plus: hDFCGF Assay for Interferon-inducible T-cell alpha chemoattractant (ITAC) Biomarker Activity (AID 2284251). Conditions: primary human foreskin fibroblasts. The method in brief: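 Measured by ELISA, the chemokine level serves as the endpoint in human skin fibroblast primary cultures 24 h after compound addition. Increases relative to DMSO-treated wells define activity.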

Read-out in experiment [3]: Plasminogen activator inhibitor-1 (PAI1), SERPINE1 (gene 5054)
Put plainly: BSK_KF3CT_PAI1: BioMAP Diversity Plus: KF3CT Assay for Plasminogen activator inhibitor-1 (PAI1) Biomarker Activity (AID 2284252). Conditions: primary human keratinocytes with fibroblasts. The method in brief:
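In this co-culture of primary human keratinocytes and foreskin fibroblasts, PAI-1 was measured by ELISA at 24 h and fitted upward from DMSO.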

Read-out in experiment [4]: Interleukin-8 (IL8), CXCL8 (gene 3576)
Put plainly: BSK_KF3CT_IL8: BioMAP Diversity Plus: KF3CT Assay for Interleukin-8 (IL8) Biomarker Activity (AID 2284254). Conditions: primary human keratinocytes with fibroblasts. In outline: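 IL-8 read-out: ELISA, 24 h post-dose, human skin primary co-culture (keratinocytes + foreskin fibroblasts). DMSO = baseline; positive-direction fit.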

Read-out in experiment [5]: Intercellular Adhesion Molecule 1 (ICAM1), ICAM1 (gene 3383)
Put plainly: BSK_BE3C_ICAM1: BioMAP Diversity Plus: BE3C Assay for Intercellular Adhesion Molecule 1 (ICAM1) Biomarker Activity (AID 2284278).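 For outcome: cell-surface ICAM-1 protein level quantified by ELISA.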 Conditions: primary human bronchial epithelial cells. In outline:
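hu bronchial epithelial primary cells, 24 h cpd exposure, ICAM-1 ELISA; gain-of-signal fit vs DMSO baseline.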

Read-out in experiment [6]: Interferon-inducible T-cell alpha chemoattractant (ITAC), CXCL11 (gene 6373)
Put plainly: BSK_BE3C_ITAC: BioMAP Diversity Plus: BE3C Assay for Interferon-inducible T-cell alpha chemoattractant (ITAC) Biomarker Activity (AID 2284279). Conditions: primary human bronchial epithelial cells. In outline: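 BE3C cells (human primary bronchial epithelium), 24 h compound exposure, I-TAC by ELISA, DMSO = negative control/baseline, positive fitting direction.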

Read-out in experiment [7]: Interleukin-8 (IL8), CXCL8 (gene 3576)
Briefly: BSK_BE3C_IL8: BioMAP Diversity Plus: BE3C Assay for Interleukin-8 (IL8) Biomarker Activity (AID 2284280). Conditions: primary human bronchial epithelial cells. The method in brief: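 Dose human bronchial epithelial cells with chemical; incubate 24 h; quantify IL-8 by ELISA; fit response upward versus DMSO controls.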

Read-out in experiment [8]: Epidermal growth factor receptor (EGFR), EGFR (gene 1956)
Briefly: BSK_BE3C_EGFR: BioMAP Diversity Plus: BE3C Assay for Epidermal growth factor receptor (EGFR) Biomarker Activity (AID 2284281). Conditions: primary human bronchial epithelial cells. In outline:
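ELISA read-out of EGFR levels on human bronchial epithelial primary cells collected 24 h post-dosing. DMSO served as negative control and baseline for gain-of-signal fitting.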

Read-out in a further experiment: KRT18 (gene 3875)
Briefly: BSK_BE3C_Keratin818: BioMAP Diversity Plus: BE3C Assay for Keratin 818 Biomarker Activity (AID 2284282). Conditions: primary human bronchial epithelial cells. In outline: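 In this multiplexed primary-cell system, bronchial epithelial cells were dosed and harvested at 24 h. Keratin 8/18 was determined by ELISA and analysed for increases over DMSO controls.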

Read-out in experiment [9]: Matrix Metallopeptidase 9 (MMP9), MMP9 (gene 4318)
Put plainly: BSK_BE3C_MMP9: BioMAP Diversity Plus: BE3C Assay for Matrix Metallopeptidase 9 (MMP9) Biomarker Activity (AID 2284283). Conditions: primary human bronchial epithelial cells. The method in brief:
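ELISA read-out of MMP-9 after 24 h compound exposure of human lung bronchial epithelial primary cells (BE3C). Fit in gain direction vs DMSO negative control; total protein by SRB in parallel cultures flagged overt cytotoxicity.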

Read-out in experiment [10]: Plasminogen activator inhibitor-1 (PAI1), SERPINE1 (gene 5054)
Briefly: BSK_CASM3C_PAI1: BioMAP Diversity Plus: CASM3C Assay for Plasminogen activator inhibitor-1 (PAI1) Biomarker Activity (AID 2284284).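 Note: PAI-1 protein level measured by ELISA 24 h after dosing.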 Conditions: primary human coronary artery smooth muscle cells.

Read-out in experiment [11]: Interleukin 2 (IL2), IL2 (gene 3558)
Briefly: BSK_BT_xIL2: BioMAP Diversity Plus: BT Assay for Interleukin 2 (IL2) Biomarker Activity (AID 2284245). Conditions: primary human B cells with PBMC. In outline:
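Co-cultures of primary human B cells and PBMC are treated with chemical and sampled at 24 h. IL-2 secretion is quantified by Luminex xMAP, with DMSO-treated wells as baseline.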

Read-out in experiment [12]: Basic fibroblast growth factor (bFGF), FGF2 (gene 2247)
Put plainly: BSK_MyoF_bFGF: BioMAP Diversity Plus: MyoF Assay for Basic fibroblast growth factor (bFGF) Biomarker Activity (AID 2284246). Conditions: primary human lung fibroblasts. In outline: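 Fibroblasts from human lung, 24 h dosing. bFGF by ELISA; gain of signal over DMSO.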

Read-out in experiment [13]: Collagen IV, COL4A1 (gene 1282)
Put plainly: BSK_MyoF_CollagenIV: BioMAP Diversity Plus: MyoF Assay for Collagen IV Biomarker Activity (AID 2284247). Conditions: primary human lung fibroblasts. In outline:
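Lung fibroblasts (human primary) treated with chemicals were assayed after 24 h for Collagen IV using an ELISA, with DMSO serving as negative control and baseline for a positive-direction fit.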

Read-out in experiment [14]: Plasminogen activator inhibitor-1 (PAI1), SERPINE1 (gene 5054)
Briefly: BSK_MyoF_PAI1: BioMAP Diversity Plus: MyoF Assay for Plasminogen activator inhibitor-1 (PAI1) Biomarker Activity (AID 2284256).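 For outcome: PAI-1 protein level measured by ELISA in fibroblast cultures; PAI-1 read 24 h after compound addition.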 Conditions: primary human lung fibroblasts. The method in brief: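 MyoF lung fibroblasts, human primary; compound 24 h; PAI-1 ELISA; positive-direction fit vs DMSO baseline; parallel SRB total-protein staining for cytotoxicity.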

Read-out in experiment [15]: Interleukin-8 (IL8), CXCL8 (gene 3576)
Put plainly: BSK_MyoF_IL8: BioMAP Diversity Plus: MyoF Assay for Interleukin-8 (IL8) Biomarker Activity (AID 2284261). Conditions: primary human lung fibroblasts. In outline: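 Lung fibroblasts (human primary) → chemical exposure → 24 h → IL-8 measured by ELISA. Signal increase scored versus DMSO control.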

Read-out in another experiment: Decorin, DCN (gene 1634)
Briefly: BSK_MyoF_Decorin: BioMAP Diversity Plus: MyoF Assay for Decorin Biomarker Activity (AID 2284265). Conditions: primary human lung fibroblasts. The method in brief:
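ELISA readout of decorin, 24 h post-dosing; primary human lung fibroblast (MyoF) culture; gain-of-signal fit vs DMSO baseline.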

Experiment [16] in a line: BSK_MyoF_SRB: Viability Assessment in the BioMAP Diversity Plus: MyoF Assay (AID 2284267).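 Note: total protein by SRB absorbance in parallel cultures as cytotoxicity measure.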 Conditions: primary human lung fibroblasts. In outline:
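In this viability endpoint, fibroblasts from human lung are treated for 24 h, TCA-fixed, SRB-stained (0.1%) and read at 560 nm. Gain of signal relative to DMSO defines activity.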

Read-out in experiment [17]: Matrix Metallopeptidase 1 (MMP1), MMP1 (gene 4312)
Briefly: BSK_MyoF_MMP1: BioMAP Diversity Plus: MyoF Assay for Matrix Metallopeptidase 1 (MMP1) Biomarker Activity (AID 2284268). Conditions: primary human lung fibroblasts. In outline: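 Cells: human lung fibroblasts. Exposure: 24 h chemical dosing. Detection: ELISA for MMP1. Analysis: upward fitting against DMSO negative control.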

Read-out in experiment [18]: TIMP metallopeptidase inhibitor 1 (TIMP1), TIMP1 (gene 7076)
Briefly: BSK_MyoF_TIMP1: BioMAP Diversity Plus: MyoF Assay for TIMP metallopeptidase inhibitor 1 (TIMP1) Biomarker Activity (AID 2284269). Conditions: primary human lung fibroblasts. The method in brief: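 Fibroblasts from human lung are dosed with chemical, cultured 24 h, and assayed for TIMP-1 by ELISA. Increases over the DMSO baseline are scored, with SRB total-protein staining run in parallel for cytotoxicity.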

As for `CCOC(=O)c1ccccc1C(=C1C=C(Br)C(=O)C(Br)=C1)c1cc(Br)c(O)c(Br)c1`, the half-maximal activity concentration (AC50) was 3.27 µM (active) in experiment [1]; 4.39 µM (active) and 4.49 µM (active) in experiment [2]; 3.18 µM (active) and 3.06 µM (active) in experiment [3]; 5.49 µM (active) and 5.66 µM (active) in experiment [5]; 3.9 µM (active) and 3.63 µM (active) in experiment [6]; 7.85 µM (active) and 7.6 µM (active) in experiment [7]. Besides, the concentration at half-maximal activity (AC50) in the experiment with KRT18 (gene 3875) is 3.98 µM (active) and 4.84 µM (active); in [9], 4.52 µM (active) and 2.5 µM (active). The outcome in experiment [4], in experiment [8] and in experiment [10] was inactive.
With `CCO[Si](C)(OCC)OCC`, the outcome in experiment [1], in experiment [2], in experiment [3], in experiment [4], in [5] and in experiment [6] was inactive. In addition, the result (in experiment [7]; in [8]; in the experiment with KRT18 (gene 3875); in experiment [9]; in experiment [10]) was inactive.
Regarding `CCCCC(CC)COC(=O)c1ccccc1O` (stereo not drawn), the outcome in experiment [11] is “inactive”; in experiment [12] it was “inactive”; in [13] it was “inactive”; in experiment [14] it was “inactive”; in [15] it was “inactive”; with Decorin, DCN (gene 1634), “inactive”. For the same compound, the outcome in experiment [16] and in experiment [18] was inactive. Further, the AC50 in experiment [17] was 10 µM (active).
As for `O=C(Nc1ccccc1SSc1ccccc1NC(=O)c1ccccc1)c1ccccc1`, the outcome is “inactive” in experiment [12]; “inactive” in experiment [13]; “inactive” in experiment [14]; “inactive” in experiment [15]; “inactive” in the experiment with Decorin, DCN (gene 1634); “inactive” in experiment [16]. The outcome in [17] and in [18] was inactive.
For the compound `c1ccc2c(c1)ccc1cc3c(ccc4ccccc43)cc12`, the half-maximal activity concentration (AC50) in [11] is 0.0436 µM (active). Besides, the outcome was “inactive” in experiment [11]; “inactive” in experiment [12]; “inactive” in [13]; “inactive” in experiment [14]; “inactive” in [15]; “inactive” with Decorin, DCN (gene 1634). For the same compound, the outcome in [16], in experiment [17] and in experiment [18] was inactive.
Turning to `CCCCCCCCCCCCCCCC[N+](C)(C)CC`, the half-maximal activity concentration (AC50) in [11] is 1.26 µM (active); in experiment [12] it was 8.45 µM (active); in [13], 3.25 µM (active); in experiment [14] it was 2.65 µM (active); in the experiment with Decorin, DCN (gene 1634), 5.5 µM (active); in [16], 1.39 µM (active). For the same compound, the half-maximal activity concentration (AC50) was 9.34 µM (active) in experiment [17] and 2.73 µM (active) in [18]. For the same compound, the result in experiment [15] was inactive.
As for `O=C(Cl)c1cc(C(=O)Cl)cc(C(=O)Cl)c1`, the AC50 in experiment [11] is 29.7 µM (active); in experiment [12], 36.9 µM (active); in [13], 30 µM (active); in [14] it was 39.1 µM (active); in experiment [16], 34.7 µM (active); in experiment [17], 31.9 µM (active). Further, the concentration at half-maximal activity (AC50) in experiment [18] was 31.2 µM (active). Also, the outcome in the experiment with Decorin, DCN (gene 1634) was inactive.
In the case of `CO[Si](OC)(OC)c1ccccc1`, the outcome in experiment [1], in experiment [2], in experiment [3], in experiment [4], in experiment [5] and in [6] was inactive. For the same compound, the result (in experiment [7]; in experiment [8]; in the experiment with KRT18 (gene 3875); in [9]; in experiment [10]) was inactive.
In the case of `CCCCC(CC)COCC1CO1` (stereo not drawn), the outcome in experiment [1], in experiment [2], in [3], in experiment [4], in [5] and in experiment [6] was inactive. The outcome (in experiment [7]; in experiment [8]; with KRT18 (gene 3875); in [9]; in experiment [10]) was inactive.

As usually defined, the AC50 is the concentration at which the activity in the assay is half-maximal.
